Values joined by “and” are separate entries in the source; they are usually repeats but may differ in a detail not shown here. Identical values can stand only once. In all, about 110,000 compounds went through this assay and about 190 (0.17%) were called active. Cut-off read from the data, not from the text of the source: active = inhibition above about 50%; inactive = the rest. Many of the other results were omitted from the sample, so actives are more common in it than they were. Potency and affinity values are given separately. Some compounds were tested as several samples or in several runs, with calls that do not always agree.
biological target: Dual specificity protein phosphatase 6 (Rattus norvegicus) (UniProt Q64346); experiment: inhibition of rat DUSP6 enzyme activity – biochemical, in vitro, primary screen (AID 425); settings: recombinant MKP-3 phosphatase activity, fluorescence; at 20 µM; stronger effect = higher value;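 note: plate controls were vehicle for no effect and reference inhibitor for full effect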
Sequence (Q64346 whole entry, looked up): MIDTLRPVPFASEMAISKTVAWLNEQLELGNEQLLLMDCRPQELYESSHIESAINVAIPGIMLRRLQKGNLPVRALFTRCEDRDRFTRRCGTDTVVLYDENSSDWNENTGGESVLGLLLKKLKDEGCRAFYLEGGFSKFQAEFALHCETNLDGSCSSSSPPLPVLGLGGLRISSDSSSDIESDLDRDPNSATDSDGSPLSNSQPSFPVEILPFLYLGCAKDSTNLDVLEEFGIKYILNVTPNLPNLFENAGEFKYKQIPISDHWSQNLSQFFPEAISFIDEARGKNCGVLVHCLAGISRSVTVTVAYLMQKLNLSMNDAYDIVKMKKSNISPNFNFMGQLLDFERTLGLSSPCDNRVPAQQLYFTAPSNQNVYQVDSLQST

inhibition, 69.4% (active) and -3.7% (inactive):
Oc1ccc(N=Cc2ccc(O)c(O)c2)cc1

inhibition, active:
Cc1c(NC(=O)COc2ccccc2[N+](=O)[O-])cccc1-c1nc2ncccc2o1 59.4%
COc1ccccc1N1C(=O)C(=Cc2cccn2C)C(=O)NC1=S 93.6%
O=C1N=c2ccccc2=C1c1s/c(=N/N=C2/C(=O)Nc3ccccc32)n(-c2ccc(O)cc2)c1O 69.8%
Cc1ccc(C)c(S(=O)(=O)/N=C2\C=CC(=O)c3ccccc32)c1 63.5%
Cc1ccc(C)n1-c1ccc(C(=O)O)c(O)c1 101%

inhibition, inactive:
Cc1cccc(C(C)C)c1NC(=O)c1cccnc1 -7.7%
CC(Oc1ccc(Cl)cc1Cl)C(=O)N1CCN(Cc2ccccc2)CC1 (stereo unspecified) -0.2%
O=c1[nH]c(=S)n(-c2cccc(Cl)c2)c(O)c1/C=C1/C=CC=N1 9%
CC(C)c1ccc(N2C(=O)NC(=O)/C(=C/c3ccc(I)o3)C2=O)cc1 12.4%
Cc1ccc(S(=O)(=O)/N=C2\C=C(n3cnc4ccccc43)C(=O)c3ccccc32)cc1 36.8%
O=C(Cc1ccccc1)Nc1cc(C(=O)O)cc(C(=O)O)c1 0.2%
CCNC(=S)Nc1ccccc1Cl -1.1%
CCOc1ccc(N(CC(=O)NCc2ccc(OC)cc2)S(=O)(=O)c2ccc(Br)cc2)cc1 -0.5%
O=C(NC(Cc1ccccc1)C(=O)N1CCN(c2ccccn2)CC1)c1ccco1 (stereo unspecified) -1.1%
CCOC(=O)C1=C(C)N=c2s/c(=C\c3ccc(OCC(=O)O)cc3)c(=O)n2C1c1ccccc1 (stereo unspecified) 2.5%
CCOc1ccc(Nc2ccc3noc4c3c2C(=O)c2ccccc2-4)cc1 3.7%
CCOc1ccc2noc3c2c1C(=O)c1ccccc1-3 45.7% and 44.7%
CC(=O)N(C1=C(Cl)C(=O)c2ccccc2C1=O)c1ccc(Br)cc1 21.1%
Cc1nc(C)n(C)c(=O)c1-c1ccccc1 -0.4%
Cc1cccc(N=Cc2ccc([N+](=O)[O-])s2)c1 49.9%
CCCOc1cccc(C(=O)Nc2ccc(Br)cc2C(=O)O)c1 2.6%
Cc1c(Cl)cccc1NC(=O)C(=O)NCc1ccc2c(c1)OCO2 0.1%
O=C(Nc1ccc2nn(-c3ccccc3)nc2c1)c1cc(I)ccc1Cl 3.4%
CCn1cc(C(=O)NC2CCCCCC2)c(=O)c2cc(S(=O)(=O)N3CCCCC3)ccc21 3.2%
CCOc1ccc(N2C(=O)/C(=C/c3ccc(N(CC)CC)o3)C(=O)NC2=S)cc1 -0.2%
Oc1ccc(N=Nc2ccc(Cl)cc2)c2cccnc12 2.7%
O=S(=O)(NCCOCCNS(=O)(=O)c1ccccc1)c1ccccc1 -1.6%
CC1(C)CC(NC(=O)CCc2ccccc2)CC(C)(C)N1 3.8% and -2.1%
Cc1cc(F)ccc1S(=O)(=O)Nc1c(C)n(C)n(-c2ccccc2)c1=O 6.3%
CCN1CCOC(c2ccccc2)C(C(=O)OC)C1C(=O)OC (stereo unspecified) 49.2%
O=C(CSC(=S)N1CCOCC1)c1ccc([N+](=O)[O-])cc1 2.2%
Cc1nc(=O)c(-c2ccccc2)c(C)n1-c1ccc(O)c(C(=O)O)c1 -7.4%
COC(=O)c1ccccc1NC(=O)c1ccccc1C 0.2%
O=C(Nc1ccc(-c2nc3ccccc3[nH]2)cc1)c1ccc(Cl)cc1 5.4%
CCN(CC)S(=O)(=O)c1cccc(C(=O)Oc2cccnc2)c1 -10.3%
O=C1NC(=O)N(c2ccccc2F)C(=O)/C1=C/c1ccc(OCc2cccc(C(=O)O)c2)cc1 0.8%
CC(C)OC1=C(Cl)C(=O)c2ccccc2C1=O 5.3%
O=C(N/N=C\c1cn(Cc2ccc(Cl)c(Cl)c2)c2ccccc12)c1ccc([N+](=O)[O-])cc1 -0.1%
O=C1/C(=C/c2ccccc2[N+](=O)[O-])SC(=S)N1c1cccc(Br)c1 4.2%
COc1cc2c(C#N)c(N3CCOCC3)nc(N)c2c(N)n1 -5.5%
NC(=O)c1ccccc1NC(=O)c1ccc(Cl)cc1[N+](=O)[O-] -1.7%
CC(C)CCNC(=O)Cn1cc2c(n1)CCCCC2 -5.2%
CC1CCN(C(=O)CSc2nc3c(cnn3-c3ccccc3)c(=O)[nH]2)CC1 -9.5%
Cc1ccc(NC(=O)C(=O)N/N=C/c2cccs2)cc1 0.5%
COc1ccc(CNS(=O)(=O)c2ccc([N+](=O)[O-])cc2)cc1 -4%
